The values that follow come from ChEMBL document CHEMBL1961873, “Compounds: GSK PKIS; Assays: Nanosyn kinase panel” (2012).

The inhibition is the drop in the measured response relative to a control, in per cent.

Dual specificity protein kinase CLK2 (Homo sapiens), sequence (P49760 whole entry, looked up): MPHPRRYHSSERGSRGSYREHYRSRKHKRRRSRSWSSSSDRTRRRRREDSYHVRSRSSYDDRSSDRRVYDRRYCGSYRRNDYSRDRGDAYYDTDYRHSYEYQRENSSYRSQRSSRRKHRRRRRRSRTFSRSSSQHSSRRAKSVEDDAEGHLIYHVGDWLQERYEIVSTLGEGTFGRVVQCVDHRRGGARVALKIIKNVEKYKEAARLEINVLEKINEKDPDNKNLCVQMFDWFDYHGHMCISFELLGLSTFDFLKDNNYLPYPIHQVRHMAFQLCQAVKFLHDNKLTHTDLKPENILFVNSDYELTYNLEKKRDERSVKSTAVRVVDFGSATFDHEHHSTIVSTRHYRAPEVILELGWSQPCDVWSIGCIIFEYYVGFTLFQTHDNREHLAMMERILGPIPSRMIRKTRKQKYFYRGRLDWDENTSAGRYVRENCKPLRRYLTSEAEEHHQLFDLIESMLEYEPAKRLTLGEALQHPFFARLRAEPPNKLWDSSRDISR

The first assay addresses Dual specificity protein kinase CLK2 (Homo sapiens) (UniProt P49760). The settings on record: at 0.1 µM.
Take `N#Cc1c(NC(=O)c2ccccc2F)sc2c1CCCC2`: the inhibition is -1.95%.

On to `Cc1ccc(Nc2ccnc(Nc3cccc(C(N)=O)c3)n2)cc1O`, for which the inhibition came out at 1.32%.

Regarding `Cc1ccc(C(=O)NC2CC2)cc1-c1ccc2[nH]ncc2c1`, the inhibition was -1%.

`COc1cc(Nc2nccc(-c3cnn4ncccc34)n2)cc(OC)c1`: the inhibition turned out to be 99.2%.

Take `NS(=O)(=O)c1cccc(-c2cc3ccncc3cc2OCc2ccccc2)c1`: the inhibition came to 1.16%.

Regarding `CC(C)c1ccc(Nc2nccc(-c3cnn4ncccc34)n2)cc1`, the inhibition worked out at 14%.

`CCOc1nccc2c1nc(-c1nonc1N)n2CC`: the inhibition is 1.77%.

With `c1ccc(Cc2nc3ccc(Nc4ncnc5ccccc45)cc3[nH]2)cc1`, the inhibition came to 1.26%.

`Cc1ccc(O)cc1Nc1ccnc2ccc(S(C)(=O)=O)cc12`: the inhibition amounted to 2.47%.

Regarding `Cc1ccc(NC(=O)CC2CC2)cc1-c1ccc(C(=O)NCC2CC2)cc1`, the inhibition amounted to 0.47%.

Regarding `O=S(=O)(CCOCc1ccc(-c2ccc3ncnc(Nc4ccc(OCc5cccc(F)c5)c(Cl)c4)c3c2)o1)c1ccccc1`, the inhibition was -0.59%.

For the molecule `CCn1c(-c2nonc2N)nc2c(C#CC(C)(C)O)nc(OCCNC)cc21`, the inhibition amounted to 1.52%.

Turning to `COc1cc2ncn(-c3cc(OCc4ccccc4S(C)(=O)=O)c(C#N)s3)c2cc1OC`, the inhibition came out at 0.22%.

`Nc1nccc(C#Cc2cncnc2Nc2ccc(OCc3cccc(F)c3)c(Cl)c2)n1`: the inhibition turned out to be 2.79%.

Turning to `CCn1c(-c2nonc2N)nc2ccc(F)cc21`, the inhibition was found to be 2.5%.

Turning to `NS(=O)(=O)c1ccc(NC=C2C(=O)Nc3ccc4ncsc4c32)cc1`, the inhibition stood at 28.3%.

Regarding `COC(=O)c1ccc2c(c1)C(=Cc1cc(Br)c(O)c(Br)c1)C(=O)N2`, the inhibition amounted to 8.63%.

Consider `Cc1cc(-c2ccccn2)cc(C)c1/C=C/c1cncc(-c2nn[nH]n2)c1`, for which the inhibition is 0.95%.

The target is the same in another assay. The settings on record: at 1 µM.
As to `Nc1ccc(C#Cc2cncnc2Nc2ccc(OCc3cccc(F)c3)c(Cl)c2)cc1`, the inhibition is -1.31%.

For the molecule `ON=C1CCc2cc(-c3nc(C4CCNCC4)[nH]c3-c3ccncc3)ccc21`, the inhibition is -0.07%.

With `CS(=O)(=O)CCNCc1nc(-c2ccc3ncnc(Nc4ccc(OCc5cccc(C(F)(F)F)c5)cc4)c3c2)cs1`, the inhibition was 1.02%.

Consider `Cc1ccc2c(-c3ccnc(Nc4ccc5c(c4)OCCO5)n3)c(-c3ccc(C(F)(F)F)cc3)nn2n1`, for which the inhibition was -0.4%.

`CN(C)C(=O)O[C@H]1CN[C@H](C#Cc2cc3ncnc(Nc4ccc(OCc5cccc(F)c5)c(Cl)c4)c3s2)C1`: the inhibition stood at 0.42%.

Consider `COc1cc(/C=N/Nc2ncnc3c2cnn3C(C)C)ccc1O`, for which the inhibition was 23.2%.

For the molecule `Cc1cc(Cl)cc2c1NC(=O)C2=NNc1ccc(S(N)(=O)=O)cc1`, the inhibition is 2.34%.

For `Nc1nccc(-c2c(-c3ccc(F)cc3)nn3cc(C(F)(F)F)ccc23)n1`, the inhibition was -2.43%.

`COC(=O)c1cncc(/C=C/c2c(C)cc(O)cc2C)c1`: the inhibition came to 2.84%.

As to `Cc1nc(-c2ccccc2)n2nc(NCCCN3CCOCC3)ncc12`, the inhibition is 10.1%.

In the case of `Cc1ccc2c(c1)/C(=N/Nc1ccc(S(N)(=O)=O)cc1)C(=O)N2`, the inhibition was determined as 3.06%.

For the molecule `CCCN1CCCC(c2ccc(Nc3nc(Nc4cc(F)ccc4C(N)=O)c4cc[nH]c4n3)c(OC)c2)C1` (stereo unspecified), the inhibition was determined as 93.8%.

As for `CN(c1ccc(NC(=O)Nc2ccc(OC(F)(F)F)cc2)cc1)c1ccnc(Nc2cccc(S(N)(=O)=O)c2)n1`, the inhibition is -2.84%.

As for `O=C1Nc2ccccc2/C1=C/Nc1ccc2[nH]c(=O)[nH]c2c1`, the inhibition was found to be 30.4%.

On to `FC(F)(F)c1ccc(-c2nn3ncccc3c2-c2ccnc(Nc3ccc4c(c3)OCCO4)n2)cc1`, for which the inhibition worked out at 2.93%.

As to `N#Cc1c(NC(=O)c2ccccc2F)sc2c1CCCC2`, the inhibition was -0.15%.

In the case of `Cc1ccc(Nc2ccnc(Nc3cccc(C(N)=O)c3)n2)cc1O`, the inhibition came to 6.94%.

For `Cc1ccc(C(=O)NC2CC2)cc1-c1ccc2[nH]ncc2c1`, the inhibition is 0.36%.

Take `COc1cc(Nc2nccc(-c3cnn4ncccc34)n2)cc(OC)c1`: the inhibition came to 99.9%.

As for `NS(=O)(=O)c1cccc(-c2cc3ccncc3cc2OCc2ccccc2)c1`, the inhibition came to 1.27%.

`CC(C)c1ccc(Nc2nccc(-c3cnn4ncccc34)n2)cc1`: the inhibition came to 65.3%.

On to `CCOc1nccc2c1nc(-c1nonc1N)n2CC`, for which the inhibition stood at 1.91%.

As to `c1ccc(Cc2nc3ccc(Nc4ncnc5ccccc45)cc3[nH]2)cc1`, the inhibition came out at 2%.

On to `Cc1ccc(O)cc1Nc1ccnc2ccc(S(C)(=O)=O)cc12`, for which the inhibition is 7.17%.

As for `Cc1ccc(NC(=O)CC2CC2)cc1-c1ccc(C(=O)NCC2CC2)cc1`, the inhibition was found to be 0.08%.

`O=S(=O)(CCOCc1ccc(-c2ccc3ncnc(Nc4ccc(OCc5cccc(F)c5)c(Cl)c4)c3c2)o1)c1ccccc1`: the inhibition stood at 1.39%.

Turning to `CCn1c(-c2nonc2N)nc2c(C#CC(C)(C)O)nc(OCCNC)cc21`, the inhibition worked out at 3.81%.

For the molecule `COc1cc2ncn(-c3cc(OCc4ccccc4S(C)(=O)=O)c(C#N)s3)c2cc1OC`, the inhibition was 10.8%.
